66 compounds from PubChem BioAssay AID504882 (Broad Institute, 2011) can be followed below.

In all, about 1,200 compounds went through this assay and about 290 (24%) were called active. About 9% were inconclusive and are not listed. No rule for the calls is given here. The list is a sample of the results. Measured potencies and affinities stand elsewhere.

A short description of this assay: cytotoxicity in EBV lymphoblastoid cells, dose response, cytotoxicity control, cell-based, plate reader, cherry-picks, set 2 (AID 504882).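 Also: 0% = neutral control wells and -100% = positive control wells.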 The following applies: EBV lymphoblastoid cells (LCL) viability; series mostly up to 19.5 µM; activity change, negative = cytotoxicity: at the top concentration.
Turning to `C[C@]12CC[C@@H]3c4ccc(OS(=O)(=O)O)cc4CC[C@H]3[C@@H]1CCC2=O`, the “activity change, negative = cytotoxicity” value is 24% (inactive).
For `COc1ccccc1C(=O)NC(=O)CSc1nnc(N)s1` the value was 15.9% (inactive); for `c1csc(CNc2ncnc3ccc(-c4ccoc4)cc23)c1`, -6.02% (inactive).
The figure for `COc1ccc(C(=O)CSc2nnc(Cc3ccccc3)o2)cc1` is 20.6% (inactive); for `CC[C@H]1OC(=O)[C@H](C)[C@@H](O[C@H]2C[C@@](C)(OC)[C@@H](O)[C@H](C)O2)[C@H](C)[C@@H](O[C@@H]2O[C@H](C)C[C@H](N(C)C)[C@H]2O)[C@](C)(O)C[C@@H](C)C(=NOCOCCOC)[C@H](C)[C@@H](O)[C@]1(C)O` it is 20% (inactive).
For `N=C1S/C(=C\c2ccccc2)C(=O)N1c1ccc(F)cc1` the value was 4.09% (inactive); for `CCC(=O)OC1c2ccccc2C(=O)N1Cc1ccccc1` (stereo unspecified), 12.3% (inactive).
Regarding `CC(=O)/C=C/c1ccccc1O`, the “activity change, negative = cytotoxicity” value is 3.18% (inactive).
For `CNc1ccc(Br)cc(C(=O)/C=C/c2cc(OC)ccc2OC)c1=O` the value was 12.3% [at 6.8 µM] (inactive).
On to `CNc1ccc(Br)cc(C(=O)/C=C/c2cccc(OC)c2)c1=O`, for which the “activity change, negative = cytotoxicity” value is -33% (inactive).
For `COC(=O)C1=C(C)N(CCCC(=O)O)C(=O)NC1c1cccc(Cl)c1Cl` (stereo unspecified) the value was 16.1% (inactive); for `O=C(CSc1nnc(NC(=O)c2ccc3c(c2)OCO3)s1)NCc1ccco1`, 14% (inactive); for `CCOc1ccc(C(=O)Nc2nnc(SCC(=O)NCC3CCCO3)s2)cc1` (stereo unspecified), 19.9% (inactive).
For `COc1ccc(C(=O)OCC(=O)c2c[nH]c3ccccc23)cc1OC` the value was -0.621% (inactive); for `O=C1NC(=O)/C(=C\c2ccc(OCc3cccc(C(=O)O)c3)c(Cl)c2)N1`, 2.65% (inactive); for `O=C(CN(Cc1cccs1)C(=O)CNS(=O)(=O)c1ccccc1)NCc1ccco1`, 9.67% (inactive).
The figure for `Cc1ccc(S(=O)(=O)N2CCN(C(=O)CSc3nnnn3C)C2)cc1` is 15.3% (inactive).
Consider `O=C(O)/C=C/c1ccc(Cn2ccnc2)cc1`, for which the “activity change, negative = cytotoxicity” value is 8.15% (inactive).
For the compound `Cc1ccccc1NC(=O)CN1C(=O)S/C(=C\c2cccn2-c2cccc(C(=O)O)c2)C1=O`, the “activity change, negative = cytotoxicity” value was 10.6% (inactive).
The figure for `CC(C)[C@H](N[C@@H](C)c1ccccc1)c1c(O)ccc2ccccc12` is 4.74% (inactive); for `O=C(C1CC1)N1N=C(c2ccc(Br)cc2)CC1(O)C(F)(F)F` (stereo unspecified) it is -4.6% (inactive); for `CN1CCN(CCOc2ccc(Cc3ccccc3)cc2)CC1` it is 11.5% (inactive).
Take `CN(C)S(=O)(=O)c1ccc(Cl)c(C(=O)NCCNC(=O)c2cc(S(=O)(=O)N(C)C)ccc2Cl)c1`: the “activity change, negative = cytotoxicity” value was 10.8% (inactive).
The figure for `CCCc1cc(=O)c2c(O)ccc(OC)c2o1` is 16.7% (inactive); for `O=c1cc(C2CCCCC2)[nH]c(=O)[nH]1` it is 27.8% (inactive); for `CC(=O)OCC(=O)[C@@]1(O)CC[C@H]2[C@@H]3CCC4=CC(=O)CC[C@]4(C)[C@H]3[C@@H](O)C[C@@]21C` it is 12.8% (inactive).
For `O=C(CN1CCN(S(=O)(=O)c2ccc(F)cc2)CC1)Nc1cccc(C(F)(F)F)c1` the value was 0.696% (inactive); for `O=C(/C=C/Nc1cccc(C(F)(F)F)c1)C(F)(F)F`, 7.21% (inactive).
In the case of `O=C(c1ccco1)N1CCN(S(=O)(=O)/C=C/c2ccccc2)CC1`, the “activity change, negative = cytotoxicity” value is 6.55% (inactive).
The figure for `O=C(Nc1ncccc1O)c1ccc(S(=O)(=O)NCc2ccco2)cc1` is 12% (inactive).
For `CCOC(=O)C1=C(C)N(C)C(=O)NC1c1ccccc1OC` (stereo unspecified) the value was 9.56% (inactive).
For `Cc1cc(=S)[nH]c2ccccc12` the value was 4.96% (inactive).
`CC(=O)Oc1ccc(C(=O)Nc2cccnc2)cc1`: the “activity change, negative = cytotoxicity” value was 12.1% (inactive).
Take `CC(C)CCNC(=O)C1CCN(S(=O)(=O)c2ccc3c(c2)CC(C)N3C(=O)C2CC2)CC1` (stereo unspecified): the “activity change, negative = cytotoxicity” value was -4.93% (inactive).
Consider `Cc1ccc2c(c1)N(CC(=O)N1CCCC1)C(=O)c1cccnc1O2`, for which the “activity change, negative = cytotoxicity” value is 7.79% (inactive).
For `Cc1ccc(S(=O)(=O)N[C@H](C(=O)N2CCC(C(=O)N[C@@H](CC(=O)O)C(=O)O)CC2)C(C)C)cc1` the value was 11% (inactive); for `Cc1ccc(C(=O)Nc2ccc3c(c2)OCCO3)cc1`, -1.25% (inactive).
For `Cc1ccc(NC(=O)c2ccc3c(c2)OCCO3)nc1` the value was -13.1% (inactive); for `COc1ccc(OC)c(NC(=O)COC(=O)COc2ccc(Nc3ccccc3)cc2)c1`, 7.62% (inactive).
As for `Cc1cc(C)c(S(=O)(=O)N2CCN(C(=O)c3ccccc3OCc3c(C)noc3C)CC2)c(C)c1`, the “activity change, negative = cytotoxicity” value was 10.4% (inactive).
Take `O=C(NCc1ccccc1Cl)C1CCCN1S(=O)(=O)c1ccc(F)cc1` (stereo unspecified): the “activity change, negative = cytotoxicity” value was 13.2% (inactive).
The figure for `COc1ccc(C=NNc2nc3ccccc3s2)cc1` is -1.54% (inactive); for `Cc1ccc(/C=C/c2nc3ccccc3s2)s1` it is 19% (inactive); for `N/C(=N\OC(=O)c1ccccc1)c1ccccn1` it is -14.6% (inactive).
Take `C[C@@H]1CN([C@@H](C)CO)S(=O)(=O)c2ccc(/C=C/c3ccccc3)cc2O[C@@H]1CN(C)Cc1ccc(C(=O)O)cc1`: the “activity change, negative = cytotoxicity” value is 0.346% (inactive).
The figure for `O=C(NC1=NCCS1)c1cc2ccccc2o1` is -0.76% (inactive); for `COc1ccc(C(=O)Nc2nnc(SCC(=O)NC3CC3)s2)cc1` it is 2.73% (inactive).
Consider `c1ccc(-c2cn3c4c(sc3n2)CCCC4)cc1`, for which the “activity change, negative = cytotoxicity” value was -0.762% (inactive).
Turning to `Cc1cc(C)n2nc(CC(=O)NC3CCCCCC3)nc2n1`, the “activity change, negative = cytotoxicity” value is 20.7% (inactive).
The figure for `Cc1nc(SCC(=O)c2cccc([N+](=O)[O-])c2)n[nH]1` is 33.1% (inactive); for `COc1ccc2cc3c(N)nn(C(=O)c4cccc([N+](=O)[O-])c4)c3nc2c1` it is 9.99% (inactive); for `CCn1c(SC(C)C)nnc1-c1c[nH]c2ccccc12` it is 20.4% (inactive).
The figure for `CC(=O)c1cccc(NC(=O)Nc2ccc(C(=O)N3CCOCC3)cc2)c1` is 14.3% (inactive); for `COc1ccc(-c2csc(Nc3cccc(C)n3)n2)cc1OC` it is 33.9% (inactive).
For the compound `CC[C@]1(C(=O)OC)[C@H]2C(=O)N(Cc3ccccc3)C(=O)[C@H]2[C@H]2CN=C(SCc3ccc(C#N)cc3)N21`, the “activity change, negative = cytotoxicity” value is 4.38% (inactive).
For `COc1ccc(CN2C(=O)c3cccnc3C2Nc2cc(Cl)ccc2OC)cc1` (stereo unspecified) the value was 14.9% (inactive); for `Clc1ccc(-c2cn3nc4c(nc3n2)CCCC4)cc1`, -9.43% (inactive); for `COCCn1c(SCCN2CCOCC2)nc2c1c(=O)[nH]c(=O)n2C`, 11.5% (inactive).
For `COc1cc2nc(N3CCN(C(=O)C4CCCO4)CC3)nc(N)c2cc1OC` (stereo unspecified) the value was 12.8% (inactive); for `O=C(Nc1ccc2c(c1)C(=O)OC2)c1ccc(C(F)(F)F)cc1`, 5.14% (inactive).
Consider `C/C(=N\Nc1ccc(C(F)(F)F)cc1[N+](=O)[O-])C(C)C`, for which the “activity change, negative = cytotoxicity” value was 4.95% (inactive).
The figure for `COC(=O)c1ccc2nc(-c3cccc(N)c3)cn2c1` is 0.862% (inactive); for `CCOC(=O)Nc1ccc2c(c1)N(C(=O)CN(C)C)c1ccccc1CC2` it is 7.62% (inactive); for `COc1ccc(-c2nc(C)ncc2-c2ccccc2)c(O)c1` it is 11.5% (inactive).
With `c1ccc(OCCSc2nnc3sc4ccccc4n23)cc1`, the “activity change, negative = cytotoxicity” value was 8.57% (inactive).
The figure for `COc1ccc(N2C(=O)C(=O)/C(=C(/O)c3ccc(C)cc3)C2c2cccnc2)cc1` (stereo unspecified) is 5.14% (inactive).
